Experimental data from PubChem BioAssay (NCI).
This is part of a sample that, as a whole, favours compounds with a hit. Of some 79,000 tested, about 15% had one in any assay. The source made the active and inactive calls. Rule as the data show it: active = growth inhibition above about 70%; inactive = the rest.

How the values were obtained:
[1] = NCI Yeast Anticancer Drug Screen. Data for the rad52 strain (AID 147);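 also: 0% = growth of vehicle-treated control cultures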; details: S. cerevisiae rad52 mutant growth inhibition, active compounds read high
Outline: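 Inhibition of yeast growth, referenced to vehicle controls, was the measured output for a strain with defective DNA damage repair.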

[2] = NCI Yeast Anticancer Drug Screen. Data for the wt1 strain (AID 149);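 also: 0% = growth of vehicle-treated wt1 cultures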; details: S. cerevisiae wt1 strain (SPY 50644) growth inhibition, active compounds read high
Outline: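 Using yeast strain wt1, compound-induced growth inhibition was determined against vehicle-treated cultures.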

[3] = NCI Yeast Anticancer Drug Screen. Data for the rad50EPP+ strain (AID 151);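 also: 0% = growth of vehicle-treated control cultures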; details: S. cerevisiae rad50 mutant strain, active compounds read high
Outline: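 Genetically defined yeast (rad50EPP+, DNA damage repair alteration) is grown with compound, and inhibition of growth is expressed relative to vehicle-treated controls.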

[4] = NCI Yeast Anticancer Drug Screen. Data for the mgt1 strain (AID 153); details: S. cerevisiae mgt1 mutant growth inhibition, active compounds read high
Outline: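 In the mgt1 strain, test compounds were added and growth inhibition was determined relative to vehicle-treated controls.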

[5] = NCI Yeast Anticancer Drug Screen. Data for the rad50 strain (AID 155);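 also: 0% = growth of vehicle-only cultures of the same strain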; details: S. cerevisiae rad50 strain growth inhibition, active compounds read high
Outline: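 Relative growth inhibition (compound vs vehicle) was measured in yeast with a defined repair-gene alteration.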

[6] = NCI Yeast Anticancer Drug Screen. Data for the mec2-1 strain (AID 157); details: S. cerevisiae mec2-1 strain, active compounds read high
Outline: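 Each compound was tested on mec2-1 yeast, a strain altered in DNA damage repair or cell cycle control. Growth inhibition is reported relative to vehicle.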

[7] = NCI Yeast Anticancer Drug Screen. Data for the rad14 strain (AID 159);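 also: 0% = growth of vehicle-treated control cultures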; details: S. cerevisiae rad14 strain growth inhibition, active compounds read high
Outline: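 Screen for anticancer potential: a yeast strain altered in DNA damage repair is grown with compound, and reduced growth is quantified against vehicle controls.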

[8] = NCI Yeast Anticancer Drug Screen. Data for the sgs1 mgt1 strain (AID 161);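 also: 0% = growth of cultures given vehicle only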; details: S. cerevisiae sgs1 mgt1 strain, active compounds read high
Outline: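 Inhibition of yeast growth, normalised to vehicle-treated controls, is reported for a strain bearing genetic alterations in DNA damage repair.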

[9] = NCI Yeast Anticancer Drug Screen. Data for the CLN2oe strain (AID 163);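 also: 0% = growth of vehicle-only control cultures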; details: S. cerevisiae CLN2oe strain, active compounds read high
Outline: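 First, the altered yeast strain was treated with each compound; second, its growth was measured; finally, inhibition was derived by comparison with vehicle controls.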

[10] = NCI Yeast Anticancer Drug Screen. Data for the cln2 rad14 strain (AID 165);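 also: 0% = growth equal to vehicle treated cultures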; details: S. cerevisiae cln2 rad14 strain, active compounds read high
Outline: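 Test compounds were added to cln2 rad14 yeast cultures; inhibition of growth was then determined by comparison with vehicle treatment.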

[11] = NCI Yeast Anticancer Drug Screen. Data for the bub3 strain (AID 167); details: S. cerevisiae bub3 mutant strain, active compounds read high
Outline: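 Screening used yeast with an engineered genetic alteration affecting cell cycle control. Compound-exposed cultures were compared with vehicle cultures, and reduced growth was taken as inhibition.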

[12] = NCI Yeast Anticancer Drug Screen. Data for the wt2 strain (AID 169);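 also: 0% = growth of vehicle-treated yeast cultures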; details: S. cerevisiae wt2 strain growth inhibition, active compounds read high
Outline: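 The panel's yeast strains carry defined changes in DNA repair or cell cycle genes. Each strain is grown with compound, and growth loss is scored relative to vehicle.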

[13] = NCI Yeast Anticancer Drug Screen. Data for the mlh1 strain (AID 171);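 also: 0% = growth of vehicle-treated control cultures of the same strain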; details: S. cerevisiae mlh1 strain growth inhibition, active compounds read high
Outline: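 Inhibition values reflect reduced yeast growth in the presence of compound, referenced to vehicle controls, using a strain chosen for its alteration in DNA repair or cell cycle control.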

[14] = NCI Yeast Anticancer Drug Screen. Data for the mlh1 rad18 strain (AID 175); details: S. cerevisiae mlh1 rad18 strain growth inhibition, active compounds read high
Outline: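 Inhibition values reflect reduced growth of mutant yeast versus vehicle-treated controls following compound exposure; the mutations affect DNA damage repair.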

[15] = NCI Yeast Anticancer Drug Screen. Data for the rad18 strain (AID 177); details: S. cerevisiae rad18 mutant growth inhibition, active compounds read high
Outline: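 Steps: expose repair-mutant yeast to compound; measure growth; express as inhibition relative to vehicle control.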

[16] = NCI Yeast Anticancer Drug Screen. Data for the sgs1 strain (AID 173);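 also: 0% = growth of vehicle-only control cultures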; details: S. cerevisiae sgs1 mutant, active compounds read high
Outline: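 Vehicle-treated cultures served as reference for growth inhibition of a yeast strain altered in DNA damage repair or cell cycle control after compound exposure.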

[17] = at 5.0 µM (retest, dose inferred, filed as 0.5)
[18] = at 50.0 µM (retest, dose inferred, filed as 5.0)

Measured: growth inhibition

CN(C)CCN1C(=O)c2cccc3cc([N+](=O)[O-])cc(c23)C1=O
inactive: [1]; at 1.2 µM 22% | [1]; at 3.7 µM 58% | [1]; at 11.0 µM 63% | [2]; at 1.2 µM 16% | [2]; at 3.7 µM 0% | [2]; at 11.0 µM -9% | [2]; at 33.0 µM -4% | [2]; at 100.0 µM 23% | [3]; at 1.2 µM 13% | [3]; at 3.7 µM 25% | [3]; at 11.0 µM 28% | [3]; at 33.0 µM 66% | [4]; at 1.2 µM -11% | [4]; at 3.7 µM -13% | [4]; at 11.0 µM 4% | [4]; at 33.0 µM 5% | [4]; at 100.0 µM 68% | [5]; at 1.2 µM 13% | [5]; at 3.7 µM 35% | [5]; [17] 28% | [5]; at 11.0 µM 52% | [6]; at 1.2 µM -4% | [6]; at 3.7 µM 2% | [6]; [17] 2% | [6]; at 11.0 µM -9% | [6]; at 33.0 µM -6% | [6]; [18] 13% | [6]; at 50.0 µM 7.05% | [6]; at 100.0 µM 48% | [7]; at 1.2 µM 2% | [7]; at 3.7 µM 6% | [7]; at 11.0 µM 12% | [7]; at 33.0 µM -1% | [7]; at 100.0 µM 34% | [8]; [17] 11% | [8]; [18] 51% | [8]; at 50.0 µM -10.9% | [9]; at 1.2 µM 18% | [9]; at 3.7 µM 28% | [9]; at 11.0 µM 41% | [9]; at 33.0 µM 36% | [9]; at 100.0 µM 69% | [10]; [17] 5% | [10]; [18] 38% | [10]; at 50.0 µM -26.2% | [11]; at 1.2 µM -1% | [11]; at 3.7 µM 16% | [11]; [17] -6% | [11]; at 11.0 µM 21% | [11]; at 33.0 µM 18% | [11]; [18] 21% | [11]; at 50.0 µM -4.65% | [11]; at 100.0 µM 47% | [12]; at 1.2 µM -3% | [12]; at 3.7 µM 0% | [12]; at 11.0 µM -1% | [12]; at 33.0 µM 1% | [12]; at 100.0 µM 30% | [13]; at 1.2 µM 14% | [13]; at 3.7 µM 1% | [13]; at 11.0 µM -13% | [13]; at 33.0 µM 0% | [13]; at 100.0 µM 60% | [14]; [17] 6% | [14]; [18] 45% | [15]; at 1.2 µM 10% | [15]; at 3.7 µM 16% | [15]; at 11.0 µM 17% | [15]; at 33.0 µM 25%
active: [1]; at 33.0 µM 90% | [1]; at 100.0 µM 93% | [3]; at 100.0 µM 83% | [5]; at 33.0 µM 87% | [5]; [18] 93% | [5]; at 50.0 µM 72.6% | [5]; at 100.0 µM 94% | [15]; at 100.0 µM 80%

COc1cc(N)ccc1Nc1c2ccccc2nc2ccccc12
inactive: [1]; at 1.2 µM -4% | [1]; at 3.7 µM 33% | [2]; at 1.2 µM -17% | [2]; at 3.7 µM -16% | [2]; at 11.0 µM -19% | [2]; at 33.0 µM -17% | [2]; at 100.0 µM 69% | [3]; at 1.2 µM -9% | [3]; at 3.7 µM -11% | [3]; at 11.0 µM 10% | [3]; at 33.0 µM 59% | [4]; at 1.2 µM 2% | [4]; at 3.7 µM 25% | [4]; at 11.0 µM 32% | [4]; at 33.0 µM 51% | [5]; at 1.2 µM 6% | [5]; at 3.7 µM 32% | [5]; at 50.0 µM 36.3% | [6]; at 1.2 µM -45% | [6]; at 3.7 µM -30% | [6]; [17] 20% | [6]; at 11.0 µM -27% | [6]; at 33.0 µM 2% | [6]; at 50.0 µM 42.4% | [7]; at 1.2 µM -43% | [7]; at 3.7 µM -25% | [7]; at 11.0 µM -5% | [7]; at 33.0 µM 13% | [7]; at 100.0 µM 66% | [8]; [17] 58% | [9]; at 1.2 µM 29% | [9]; at 3.7 µM 11% | [9]; at 11.0 µM 6% | [9]; at 33.0 µM 29% | [10]; [17] 40% | [11]; at 1.2 µM 8% | [11]; at 3.7 µM 15% | [11]; [17] 42% | [11]; at 11.0 µM 14% | [11]; at 33.0 µM 28% | [11]; at 50.0 µM 63% | [12]; at 1.2 µM 6% | [12]; at 3.7 µM 9% | [12]; at 11.0 µM 9% | [12]; at 33.0 µM 31% | [13]; at 1.2 µM -24% | [13]; at 3.7 µM -15% | [13]; at 11.0 µM -16% | [13]; at 33.0 µM 11% | [16]; at 1.2 µM -16% | [16]; at 3.7 µM 1% | [16]; at 11.0 µM -4% | [16]; at 33.0 µM 36% | [14]; at 50.0 µM 65.7% | [15]; at 1.2 µM -2% | [15]; at 3.7 µM -11% | [15]; at 11.0 µM -4% | [15]; at 33.0 µM 7%
active: [1]; at 11.0 µM 70% | [1]; at 33.0 µM 82% | [1]; at 100.0 µM 86% | [3]; at 100.0 µM 88% | [4]; at 100.0 µM 89% | [5]; [17] 90% | [5]; at 11.0 µM 74% | [5]; at 33.0 µM 89% | [5]; [18] 95% | [5]; at 100.0 µM 91% | [6]; [18] 92% | [6]; at 100.0 µM 84% | [8]; [18] 97% | [8]; at 50.0 µM 84.9% | [9]; at 100.0 µM 81% | [10]; [18] 83% | [10]; at 50.0 µM 80.8% | [11]; [18] 86% | [11]; at 100.0 µM 85% | [12]; at 100.0 µM 86% | [13]; at 100.0 µM 80% | [16]; at 100.0 µM 92% | [14]; [17] 81% | [14]; [18] 94% | [15]; at 100.0 µM 82%
